Bioassay records as filed in PubChem BioAssay.
Autofluor 339 = intrinsic fluorescence of library compounds, ex339/em460 – biochemical, MLSMR library, data from DPM-DC assay, artefact control, profiling panel; 65,000 tested, 5.5% active; AID 709; compound autofluorescence, ex339/em460 nm, NADH buffer; stronger effect = higher value; 1 = no-compound wells, NADH background; fluorescence fold increase at 10 µM;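 active means at 10 µM, mean starting fluorescence two-fold or more over control wells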;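 further: signal is the first read of a kinetic run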
PMK inhibit = blocks S. pneumoniae phosphomevalonate kinase; purified PMK, PK/LDH-coupled NADH absorbance 340 nm; inhibition, % at 10 µM; 65,000 tested, 0.49% active;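 active means top-ranked compounds by inhibition in the single 10 µM screen, taking a fixed number of the strongest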;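 further: 0% = full reaction with DMSO carrier and 100% = background rate without enzyme reaction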
Spn DPM-DC inh = blocks S. pneumoniae diphosphomevalonate decarboxylase | purified DPM-DC, PK/LDH coupled NADH fluorescence | calls only at 10 µM | 65,000 tested, 0.49% active;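 active means the 320 compounds with the highest percent inhibition in the single-dose primary screen, excluding strongly autofluorescent ones, cut at about 32% in these data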;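 further: kinetic rate of NADH fluorescence loss reporting ADP formed by the decarboxylase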
NADH enzymes = inhibitors of enzymes used to reach an NAD/NADH endpoint; coupled PK/LDH NADH assays, four targets; IC50, µM (doses to about 10 µM), inactives show at the top dose inhibition; 65,000 tested, 0.02% active; AID 774;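 active means single-dose screening hits from any of four coupled enzyme assays that gave an IC50 when retested across doses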;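 further: the DPM-DC format reads NADH fluorescence rather than 340 nm absorbance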
Abs 340nm = absorbance at 340 nm | compound absorbance at 340 nm, fold over control | AID 708 | 65,000 tested, under 10 active | fold change at 10 µM;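 active means at 10 µM dose, initial 340 nm absorbance at least 2 fold that of control wells; inactive means change under 2 fold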;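 further: initial absorbance extrapolated from kinetic A340 decline of NADH oxidation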
MK inhibit = inhibitors of Streptococcus pneumoniae mevalonate kinase | AID 555 | purified MK, PK/LDH-coupled NADH absorbance 340 nm | inhibition, % at 10 µM | 65,000 tested, 0.48% active;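 active means ranked among the strongest by inhibition in the single 10 µM screen, a fixed top-ranked set picked for dose follow-up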
* = called active by the depositor; i = inactive; nt = not tested or not shown; + = active, no number; [ ] = dose if it differs, or a comment. This is a sample that favours compounds with a hit; in the whole collection about 6.5% have one here.

SMILES	Autofluor 339	PMK inhibit	Spn DPM-DC inh	NADH enzymes	Abs 340nm	MK inhibit
O/N=C1/CCCSc2ccccc21	1.1	8	i	4%	1	4
Cc1cc(N)n2ncc(-c3cccc(Br)c3)c2n1	2.2*	11	nt	11%	1.1	10
O=C1c2ccccc2NC(c2ccccc2)N1Cc1ccco1 (stereo unspecified)	2.2*	1	nt	5%	1	8
CC(C)OCCCn1c(=S)[nH]c2ccc(N3CCOCC3)cc2c1=O	3.7*	15	i	15%	1	5
Cn1c(=O)cc(SCC(=O)N2CCCC2)c2ccccc21	1.4	7	i	4%	1	6
CC(Nc1nc(N2CCN(S(C)(=O)=O)CC2)nc2ccccc12)c1ccccc1 (stereo unspecified)	2.1*	2	nt	8%	1.1	13
Cc1ccc2oc(=O)c3cnn(CC(=O)NC4CCN(Cc5ccccc5)CC4)c3c2c1	0.95	5	+	14%	1	3
COC(=O)c1[nH]c2ccc(Cl)cc2c1NC(=O)CCN1CCN(C2CCCCC2)CC1	1.9	0	i	3%	1.1	4
O=C(c1c(F)c(F)c(F)c(F)c1F)N1CCc2ccccc21	1.1	12	i	6%	1	4
CC1CCc2nc(N)c(C#N)c(-c3ccncc3)c2C1 (stereo unspecified)	3.8*	15	nt	13%	1.1	11
N#Cc1nc(-c2ccc(F)cc2)oc1NCc1ccccc1	2.2*	1	nt	1%	1.1	0
Clc1ccc(-c2nnc3sc(-c4ccc(Br)o4)nn23)c(Cl)c1	1.8	10	i	7%	1.1	10
O=C1Nc2ccc(S(=O)(=O)NCc3ccccn3)c3cccc1c23	3.8*	7	nt	4%	1.1	1
CCN(CC)S(=O)(=O)c1ccc(Nc2nc3ccccc3n3nnnc23)cc1	3.6*	7	i	7%	1.1	0
CC1=CC(C)(C)Nc2ccccc21	2.5*	10	i	6%	1	6
CC(OC(=O)c1cc2sccc2n1C)C(=O)NCC1CCCO1 (stereo unspecified)	1	22	i	9%	1	0
Nc1c(C(=O)NCCN2CCOCC2)c2nc3ccccc3nc2n1-c1ccccc1	3.9*	5	nt	8%	1	10
COc1ccc(-c2c(C(F)(F)F)oc3c(CN4CCN(C)CC4)c(O)ccc3c2=O)cc1	1.1	12	i	4%	1	2
c1ccc(Cn2nnc3c(N4CCCCCC4)ncnc32)cc1	1	0	i	3%	0.97	6
Cc1c(NC(=O)CN2c3cccc4cccc(c34)S2(=O)=O)c(=O)n(-c2ccccc2)n1C	2.5*	9	+[may fluoresce]	2%	1	5
CC(=O)/C=C(\C)Nc1ccc(-c2cnc(-c3ccccc3)o2)cc1	2.2*	2	nt	9%	1.2	15
O=c1[nH]c(NCc2ccco2)nnc1Cc1ccccc1Cl	1.1	0	i	1%	1	11
Cc1ccc(Sc2oc(/C=N/n3cnnc3)cc2Br)cc1	1.1	14	i	9%	1.1	5
N#Cc1nc(-c2ccco2)oc1NCc1ccc(F)cc1	3.3*	10	i	15%	1	11
Cc1csc2ncc(C(=O)NCc3ccco3)c(=O)n12	3.8*	9	i	14%	1.1	6
SMILES	Autofluor 339	PMK inhibit	Spn DPM-DC inh	NADH enzymes	Abs 340nm	MK inhibit
OC(CNc1nc2ccccc2s1)c1ccccc1 (stereo unspecified)	1.1	0	i	3%	1	8
Cn1c2ccccc2c2c(C(=O)NCCCN3CCCC3=O)cn(C3CCCCC3)c(=O)c21	2.5*	21	nt	6%	1	18
O=C1c2cccnc2C(=O)N1Cc1ccc2c(c1)OCO2	1.1	7	i	6%	1.1	10
CCCN(CCC)S(=O)(=O)c1ccc(C(=O)Nc2nnc(-c3cccc(OC)c3)o2)cc1	2.1*	11	nt	5%	1	0
CCn1nnc(NC(=O)c2cccnc2)n1	1.1	9	i	6%	0.98	9
CS(=O)(=O)Nc1ccccc1C(=O)NC1CC2CCC1C2 (stereo unspecified)	3.8*	8	nt	8%	1.1	8
Cc1nc(NC(=O)c2ccco2)sc1C(=O)Nc1ccc(Br)cc1	1.2	25*	i	10%	1.2	0
COc1cc(C)c(CNc2ccc(OC)c(OC)c2)cc1C	0.9	0	i	6%	1	10
Cc1[nH]c2ccccc2c1SCC(=O)N1CCOCC1	1.1	11	i	7%	1	11
CN(C)c1ccc2c(O)cc(=O)n(C)c2c1	2.3*	0	nt	3%	1.1	6
Cn1c(=O)c2c(-c3ccccc3)n3c4ccccc4ncc3c2n(C)c1=O	3.9*	6	nt	7%	1.1	7
N#CC1=C(c2ccccc2)N=P(N2CCOCC2)(N2CCOCC2)N=C1N1CCOCC1	1.1	21	i	7%	1	0
COc1ccccc1-c1nc(C#N)c(N2CCN(c3cccc(Cl)c3)CC2)o1	3.5*	18	nt	18%	0.91	17
COC(=O)CCC(=O)c1oc2ccccc2c1N	1.3	0	i	1%	1.1	2
C=CCOC(=O)COc1ccc2c(C)c(CC)c(=O)oc2c1	3.9*	7	nt	9%	1.1	11
CC1CC(C)CN(CCCNC(=O)C2CCCN(c3nnc(N4CCCC4=O)s3)C2)C1 (stereo unspecified)	1.1	7	i	4%	1	6
O=C(Cc1ccccc1)N1CCCC(c2nc(-c3cccs3)no2)C1 (stereo unspecified)	1	8	i	2%	1	3
COc1cccc(NC(=O)COc2ccc(N3CC(C(=O)NCC(C)C)CC3=O)cc2)c1 (stereo unspecified)	1.1	6	i	2%	1	0
Cc1cc(NC(=O)CSc2ccc3nnc(-c4ccc(F)cc4)n3n2)no1	2	13	i	7%	1	0
Cc1cc(C)n2nc3nc(N4CCCC4)nc(-c4ccccc4)c3c2n1	3.2*	16	i	9%	1.1	0
COc1cc(NC(=O)c2cc(-c3ccco3)on2)c(OC)cc1Cl	4.6*	5	nt	5%	1.1	5
COc1ccc(CN2C(=O)c3ccccc3C2C(=O)NCC2CCCO2)c(OC)c1 (stereo unspecified)	1.1	20	i	7%	0.99	0
CCOC(=O)C(C)Oc1ccc2c(C)cc(=O)oc2c1C(C)=O (stereo unspecified)	1.2	8	i	6%	1	4
Fc1cccc(Nc2ncnc3c2cnn3-c2ccccc2)c1	1.5	6	i	3%	1	6
